Assay outcomes as filed in PubChem.
Sampled rows, rich in hits. Any-hit rate of the full collection: about 7.4%.
PD-1 reverse act: activators reversing PD-1 mediated T-cell inhibition, primary screen, luminescence, primary human CD4 T cells, PD-L1 beads; CellTiter-Glo 96 h; activation, % (concentration not given with the values); 29,000 tested, under 10 active; AID 2316, 2010; call rule not given here
Hedgehog inh: Hedgehog pathway signaling inhibitors, primary screen, luminescence, Shh-LIGHT2 cells, Gli-luciferase; AID 2313, 2010; Shh-LIGHT2 Gli-luciferase reporter, 30 h; inhibition, % (concentration not given with the values); hit rate 2.1% among 22,000;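 active means mean inhibition across valid replicates above about 65%, limit read from the data; inconclusive means mean under the limit, yet half or more replicates past it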;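 further: pathway switched on by Shh-conditioned medium diluted 1 in 25 in low serum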
MITF inhib: inhibitors of MITF, primary screen, MITF inhibitor project, cell-based, luminescence. TRPM1 promoter luciferase, 24 h. inhibition, % (test concentration not listed). hit rate 0.28% among 37,000. AID 2240, 2010; in the data active means inhibition above about 85%; inconclusive means no clear call, values can overlap the other calls; inactive means below about 68%;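 further: human melanocyte line stably carrying TRPM1 promoter luciferase reporter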
YB-1 expression: inhibitors of YB-1 gene expression, primary screen, cell-based, fluorescence | U2OS, qRT-PCR YB-1 vs CDIP delta delta Cp, 16 h; stronger effect = higher value; zero = DMSO, each unit about twofold | delta delta Cp (YB-1 minus CDIP) (concentration not given with the values) | hit rate 0.37% among 30,000 | AID 434959, 2010;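 active means delta delta Cp rounded down to an integer at or above 3, about 3 SD of DMSO wells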;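 further: higher means less YB-1 transcript or more CDIP transcript relative to DMSO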
NOMO-1 viab: NOMO-1 AML cell viability reduction, primary screen, STK33 inhibitor project, CellTiter-Glo luminescence; NOMO-1 AML viability, 72 h; inhibition, % (concentration not given with the values); hit rate 7.5% among 37,000; AID 2330, 2010; in the data active means inhibition above about 80%; inconclusive means no clear call, values can overlap the other calls
Large screens that a line does not name were inactive.

CCc1ccc(C(Nc2ccccn2)c2ccc3ccc(C)nc3c2O)cc1 (centres undefined)	NOMO-1 viab 110.0 (no result: PD-1 reverse act, Hedgehog inh, YB-1 expression)
COC(=O)CCCCCCC(=O)N/N=C/c1cc(I)cc(I)c1O	none (no result: PD-1 reverse act, Hedgehog inh, MITF inhib, NOMO-1 viab)
C[C@H]1CN([C@@H](C)CO)C(=O)c2cc(NC(=O)CCCCCC(=O)Nc3ccccc3N)ccc2O[C@H]1CN(C)Cc1ccc(Cl)c(Cl)c1	NOMO-1 viab 111 (no result: Hedgehog inh, YB-1 expression)
Cc1ccnc(NC(c2ccsc2)c2ccc3ccc(C)nc3c2O)c1 (centres undefined)	NOMO-1 viab 89.1 (no result: Hedgehog inh, YB-1 expression)
Cc1[nH]c2ccccc2c1C(=O)CSc1nc2sc(C)c(C)c2c(=O)n1-c1ccccc1	NOMO-1 viab 100 (no result: Hedgehog inh, YB-1 expression)
O=C(Oc1cccc2ccccc12)c1ccccc1	none
CC(C)(C)c1ccc(-c2cc3ccccn3c2)cc1	YB-1 expression 10, NOMO-1 viab 104
C[C@@H]1CN([C@H](C)CO)C(=O)c2cc(NC(=O)Nc3ccc(F)cc3)ccc2O[C@@H]1CN(C)Cc1ccc(C(F)(F)F)cc1	NOMO-1 viab inconclusive (no result: Hedgehog inh)
O=NC(=O)c1cccc(C(=O)NNC=C2C=CN(O)C=C2)c1	none (no result: PD-1 reverse act, Hedgehog inh, MITF inhib, NOMO-1 viab)
COc1ccc(S(=O)(=O)N(C)C[C@@H]2Oc3ccc(NC(=O)Nc4ccc5c(c4)OCO5)cc3C(=O)N([C@@H](C)CO)C[C@H]2C)cc1	none
CCn1c(SCC(=O)N2CCN(c3ccccc3)CC2)nnc1-c1ccccc1O	none (no result: Hedgehog inh, YB-1 expression)
CC12CCC(=O)C=C1CCC1(C)C2(C)CCC2(C)C(C(=O)CO)CCC21C (centres undefined)	NOMO-1 viab 94
CCSc1nccc(-c2ccc3c(c2)CCC(C)(C)O3)n1	Hedgehog inh 78
COc1ccc(CN(C)C[C@H]2Oc3ccc(NS(=O)(=O)c4ccc(OC)cc4)cc3C(=O)N([C@@H](C)CO)C[C@H]2C)cc1	none
COc1ccc(S(=O)(=O)N(C)C[C@@H]2Oc3ccc(NC(=O)Nc4ccc5c(c4)OCO5)cc3CC(=O)N([C@H](C)CO)C[C@@H]2C)cc1	NOMO-1 viab 114
CC(C)(C)c1ccc(C(=O)C(C#N)=C2SCCCS2)cc1	NOMO-1 viab 109 (no result: Hedgehog inh)
C[C@@H]1CN([C@H](C)CO)C(=O)Cc2cc(NC(=O)Nc3ccc(F)cc3)ccc2O[C@H]1CN(C)Cc1ccc2c(c1)OCO2	none
C=C1C(=O)O[C@@H]2[C@H]1[C@H](O)C[C@]1(C)[C@@H](O)CC=C(C)[C@@H]21	NOMO-1 viab 115
Cc1nc(-c2cc(C#N)c(SCCNS(=O)(=O)c3ccc(C(C)(C)C)cc3)nc2C)cs1	Hedgehog inh 90
N#Cc1c(C(F)(F)F)cc(-c2cccs2)nc1SCC(=O)Nc1sc2c(c1C#N)CCC2	none (no result: Hedgehog inh, YB-1 expression)
COc1ccc(NC(=O)Nc2ccc3c(c2)C(=O)N([C@H](C)CO)C[C@H](C)[C@H](CN(C)S(=O)(=O)c2ccc(F)cc2)O3)cc1	YB-1 expression 10 (no result: Hedgehog inh)
C[C@@H]1CN([C@H](C)CO)C(=O)c2cc(NC(=O)Nc3ccc(C(F)(F)F)cc3)ccc2O[C@@H]1CN(C)Cc1ccccc1	NOMO-1 viab 89.2 (no result: Hedgehog inh)
C[C@@H]1CN([C@@H](C)CO)C(=O)c2cc(NC(=O)Nc3cccc4ccccc34)ccc2O[C@@H]1CN(C)Cc1ccc(Oc2ccccc2)cc1	NOMO-1 viab 114 (no result: PD-1 reverse act, Hedgehog inh)
O=C(Nc1ccc(NC(=O)c2ccccc2O)cc1)c1ccc(Cl)cc1	Hedgehog inh 97
C[C@@H]1CCCCO[C@@H](CN(C)Cc2ccc3c(c2)OCO3)[C@@H](C)CN([C@H](C)CO)C(=O)c2cc(NS(=O)(=O)c3cccs3)ccc2O1	Hedgehog inh 74
C[C@H]1CN([C@@H](C)CO)C(=O)Cc2cc(NC(=O)Nc3ccc(C(F)(F)F)cc3)ccc2O[C@@H]1CN(C)Cc1ccc(-c2ccccc2)cc1	NOMO-1 viab 127
Cc1noc(C)c1S(=O)(=O)Nc1ccc2c(c1)CC(=O)N([C@H](C)CO)C[C@H](C)[C@H](CN(C)Cc1ccncc1)O2	none
Cc1cc(/C=C2/SC(=O)N(C(C)C)C2=O)c(C)n1-c1ccncc1	YB-1 expression 9.62 (no result: Hedgehog inh)
C[C@H](CO)N1C[C@H](C)[C@H](CN(C)Cc2ccc3c(c2)OCO3)Oc2ccc(NC(=O)Nc3ccc(C(F)(F)F)cc3)cc2CC1=O	NOMO-1 viab 124
COC(=O)c1ccccc1NC(=O)c1ccc(NC(=O)CSc2ccc(Cl)cc2)cc1	none (no result: Hedgehog inh, YB-1 expression)
C[C@H](CO)N1C[C@H](C)[C@H](CN(C)Cc2ccc(C(F)(F)F)cc2)Oc2ccc(NC(=O)Nc3ccc(F)cc3)cc2C1=O	none (no result: Hedgehog inh)
C[C@H](CO)N1C[C@H](C)[C@H](CN(C)Cc2ccc(-c3ccccc3)cc2)Oc2ccc(NC(=O)Nc3ccccc3)cc2C1=O	none
COc1ccc(S(=O)(=O)Nc2ccc3c(c2)CC(=O)N([C@H](C)CO)C[C@H](C)[C@H](CN(C)Cc2ccc(C(=O)Nc4ccccc4N)cc2)O3)cc1	NOMO-1 viab 140 (no result: Hedgehog inh)
Cc1cc(C)cc(N(C(C)C(=O)NC2CCCC2)S(C)(=O)=O)c1 (centres undefined)	none (no result: Hedgehog inh, YB-1 expression)
C[C@H](CO)N1C[C@H](C)[C@@H](CN(C)S(=O)(=O)c2ccc(Cl)cc2)Oc2c(NC(=O)CCCCCC(=O)Nc3ccccc3N)cccc2C1=O	NOMO-1 viab 88.0 (no result: Hedgehog inh)
CNC[C@H]1Oc2ccc(NC(=O)Cc3ccccc3)cc2CC(=O)N([C@@H](C)CO)C[C@@H]1C	none
Nc1cccc(-c2nnc(SCC(=O)c3ccc(F)cc3)n2-c2ccccc2)c1	none (no result: PD-1 reverse act, Hedgehog inh, YB-1 expression)
C[C@H]1CN([C@@H](C)CO)C(=O)Cc2cc(NC(=O)Nc3ccc(C(F)(F)F)cc3)ccc2O[C@@H]1CN(C)Cc1ccc2c(c1)OCO2	none (no result: PD-1 reverse act)
Cc1cc(=S)nc(-c2ccccn2)[nH]1	NOMO-1 viab 112
C[C@H]1CN([C@@H](C)CO)C(=O)c2cccc(NC(=O)CCCCCC(=O)Nc3ccccc3N)c2O[C@H]1CN(C)S(=O)(=O)c1ccc(Cl)cc1	NOMO-1 viab 115.2 (no result: Hedgehog inh)
